This passage reports Potency and activity change, positive = activation results from PubChem BioAssay (NCATS).

Experiment [1] addresses Cytochrome P450 3A4 (Homo sapiens) (UniProt P08684). The experiment in a line: qHTS Assay for Inhibitors and Substrates of Cytochrome P450 3A4 (AID 884). Also: potency is read from the fitted curve at half-maximal effect; nearly all actives have a fitted effect of over 50% in size. A digest of the protocol: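 20 nM human CYP3A4 with 25 uM Luciferin-PPXE (at KM) in 200 mM KPO4, preincubated 10 min with compound; NADPH regeneration started a 60 min RT reaction. Luciferin detected by luminescence, normalized to 57 uM ketoconazole as full inhibition.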
(In qHTS, concentration-response curves come from the screen itself.)

The target is the same in experiment [2]. The experiment in a line: qHTS Assay for Activators of Cytochrome P450 3A4 (AID 885). Also: nearly all actives have a fitted effect of over 65% in size. A digest of the protocol: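 Quantitative HTS format: compounds preincubated with 20nM human CYP3A4 and Luciferin-PPXE substrate at KM, reaction started by NADPH regeneration, stopped after 60 min, luciferase luminescence read 20 min later.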

Values joined by “and” are separate entries in the source; they are usually repeats but may differ in a detail not shown here. Equal entries are not always repeated. A number with no mark means an inactive call. Inconclusive results are not listed. Active and inactive are the calls of the source. Calls follow the shape of the dose curve; as a rule, active = well fitted curve in the direction sought with a large enough effect; inconclusive = small, poorly fitted or top-dose-only effect, or another doubt; inactive = no such curve, though single readings can be large; an effect the other way counts as inactive or inconclusive.

Cytochrome P450 3A4 (Homo sapiens), sequence (P08684 whole entry, looked up): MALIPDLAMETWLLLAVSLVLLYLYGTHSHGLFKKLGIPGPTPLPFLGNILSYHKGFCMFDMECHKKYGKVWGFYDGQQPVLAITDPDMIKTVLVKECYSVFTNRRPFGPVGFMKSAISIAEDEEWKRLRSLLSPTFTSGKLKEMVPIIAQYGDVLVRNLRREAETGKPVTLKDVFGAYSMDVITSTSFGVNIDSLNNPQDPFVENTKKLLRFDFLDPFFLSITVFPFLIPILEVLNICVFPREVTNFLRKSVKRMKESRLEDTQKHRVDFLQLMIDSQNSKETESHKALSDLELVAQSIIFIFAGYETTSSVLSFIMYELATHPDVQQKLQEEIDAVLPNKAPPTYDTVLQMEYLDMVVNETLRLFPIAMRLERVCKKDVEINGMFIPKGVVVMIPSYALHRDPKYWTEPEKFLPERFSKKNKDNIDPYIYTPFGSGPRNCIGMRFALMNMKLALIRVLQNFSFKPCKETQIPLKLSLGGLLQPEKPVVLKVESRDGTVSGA

On to `CCC1=C2CC[C@H]3C(=O)N(C)C(=O)[C@H]3[C@H]2[C@@]2(Cc3ccccc3)C(=NCCc3c[nH]c4ccccc34)OC(=O)N2C1=O`, for which, in experiment [1], the Potency was 1.26 µM (active). Further, the Potency result in experiment [2] was “inactive”.
For the molecule `CNC1=C(Br)C(=O)c2ccncc2C1=O`, the Potency in experiment [1] is 1.26 µM (active). Moreover, the Potency result in experiment [2] was “inactive”.
Turning to `CCC1=C2CC[C@H]3C(=O)N(CC)C(=O)[C@H]3[C@H]2[C@@]2(C)C(=NCCc3c[nH]c4ccccc34)OC(=O)N2C1=O`, the Potency in experiment [1] is 3.98 µM (active). In addition, the Potency result in experiment [2] was “inactive”.
As to `CCC1=C2CC[C@H]3C(=O)N(c4ccccc4)C(=O)[C@H]3[C@H]2[C@@]2(Cc3ccccc3)C(=O)N(CC(=O)OC)C(=O)N2C1=O`, in experiment [1], the Potency was 3.98 µM (active). In experiment [2], the Potency entry was “inactive”.
On the same counts, the results for `O=c1oc2ccccc2c2oc3cc(O)c(O)cc3c12` are 20 µM (active) and “inactive”.
On the same counts, the results for `COC(=O)[C@@H]1C[C@@]2(O)[C@@H](O)[C@@H](O)[C@@H](O)C[C@H]2N1Cc1ccc(C(C)(C)C)cc1` are 12.6 µM (active) and “inactive”.
For `COC(=O)c1ccc(C(NC(=O)OCc2ccccc2)/C(F)=C/[C@@H](C)C(=O)NCc2ccc(OC)c(OC)c2)cc1` (some centres not stated), in that order: 5.01 µM (active) and “inactive”.
With `C=CC[C@@H]1C=C[C@@H](O/N=C\[C@@H](OC)[C@H](C)/C=C\CC(=O)OC)[C@@H](CO)O1`, the Potency in experiment [1] is 3.16 µM (active). In experiment [2], the activity change, positive = activation was -64.1% [at 11.4 µM].
For the molecule `COC(=O)c1cccc(C23CC4(C2)[C@H](CN(C)[C@@H]4c2ccccc2)C3c2ccc(C(F)(F)F)cc2)c1` (some centres not stated), the Potency in experiment [1] was 12.6 µM (active). In addition, the Potency entry in experiment [2] is “inactive”.
Take `COc1c2c(cc3occ(-c4ccc5c(c4)OCO5)c(=O)c13)OC(C)(C)C=C2`: the Potency in experiment [1] was 2.51 µM (active). The Potency entry in experiment [2] is “inactive”.
As for `CCC1=C2CC[C@H]3C(=O)N(c4ccccc4)C(=O)[C@H]3[C@H]2[C@@]2(C)C(=NCc3ccccc3)OC(=O)N2C1=O`, the Potency in experiment [1] is 3.98 µM (active). Besides, the Potency entry in experiment [2] is “inactive”.
On the same counts, the results for `CCC1=C2CC[C@H]3C(=O)N(c4ccccc4)C(=O)[C@H]3[C@H]2[C@@]2(Cc3ccccc3)C(=NCCc3c[nH]c4ccccc34)OC(=O)N2C1=O` are 1.26 µM (active) and “inactive”.
Turning to `COC(=O)[C@@H]1C[C@@]2(O)[C@H](O)[C@H](O)[C@H](O)C[C@H]2N1Cc1ccccc1OS(=O)(=O)c1ccc(C)cc1`, the Potency in experiment [1] is 7.94 µM (active). Besides, the Potency result in experiment [2] was “inactive”.
Consider `O=C(O)c1sccc1S(=O)(=O)Nc1ccccc1N1CCCCC1`, for which, in experiment [1], the Potency was 15.8 µM (active). In addition, in experiment [2], the Potency result is “inactive”.
In the case of `O=C1C[C@@H](O)[C@@H](O)[C@H]2[C@@H]3C(=O)N(Cc4ccc5c(c4)OCO5)C(=O)[C@@H]3CC[C@H]12`, the Potency in experiment [1] was 3.98 µM (active). In experiment [2], the activity change, positive = activation is -78.5% [at 11.4 µM] and -81.2% [at 11.4 µM].
With `CCC1=C(OC(=O)N(CC)CC)N2C(=O)OC(=NCC3CC3)[C@]2(C)[C@H]2C1=CC[C@H]1C(=O)N(C)C(=O)[C@H]12`, the Potency in experiment [1] is 10 µM (active). For the same molecule, in experiment [2], the Potency entry is “inactive”.
As for `CCC1=C(OC(=O)N(CC)CC)N2C(=O)OC(=NCCc3c[nH]c4ccccc34)[C@]2(Cc2ccccc2)[C@H]2C1=CC[C@H]1C(=O)N(CC)C(=O)[C@H]12`, the Potency in experiment [1] was 2 µM (active). Moreover, in experiment [2], the Potency result was “inactive”.
As for `C/C(CCN1CCCc2nc(C)c(C)cc21)=N\O[C@@H](C)c1cn([C@H](CO)Cc2ccccc2)nn1`, the Potency in experiment [1] is 2 µM (active). The activity change, positive = activation in experiment [2] is -60.4% [at 11.4 µM] and -67% [at 11.4 µM].
Consider `COc1c(O)c(O)cc2c1oc1c3cc(C)ccc3oc(=O)c21`, for which the Potency in experiment [1] was 25.1 µM (active). In experiment [2], the Potency result is “inactive”.
As to `CCc1cc2c(nc1CC)CCN(CC/C(C)=N/O[C@@H](C)c1cc(-c3c(C)cc(C)cc3C)no1)C2`, the Potency in experiment [1] was 3.98 µM (active). Moreover, the activity change, positive = activation in experiment [2] is -69% [at 11.4 µM].
On to `COC(=O)[C@@H]1C[C@H]2CC[C@H](O)C[C@H]2N1Cc1ccccc1OC(=O)c1cccs1`, for which the Potency in experiment [1] was 2.51 µM (active). Moreover, the Potency result in experiment [2] is “inactive”.
On to `CCC1=C(OC(=O)N(CC)CC)N2C(=O)OC(=NCC3CC3)[C@]2(Cc2ccccc2)[C@H]2C1=CC[C@H]1C(=O)N(CC)C(=O)[C@H]12`, for which the Potency in experiment [1] was 5.01 µM (active). The Potency result in experiment [2] is “inactive”.
For `CCC1=C(OC(=O)N(CC)CC)N2C(=O)OC(=NCCc3c[nH]c4ccccc34)[C@]2(C)[C@H]2C1=CC[C@H]1C(=O)NC(=O)[C@H]12`, in that order: 2.51 µM (active) and “inactive”.
Take `C/C(CCC(=O)OC[C@@H]1O[C@H](C#Cc2ccccc2)C=C[C@@H]1Oc1ccc(C)cc1)=N/OC[C@@H](O)[C@H]1O[C@H]2OC(C)(C)O[C@H]2[C@@H]1O`: the Potency in experiment [1] was 3.98 µM (active). Also, the activity change, positive = activation in experiment [2] was -117% [at 11.4 µM].
For `CCC1=C2CC[C@H]3C(=O)N(C)C(=O)[C@H]3[C@H]2[C@@]2(Cc3ccccc3)C(=NCC3CC3)OC(=O)N2C1=O`, the Potency in experiment [1] was 5.01 µM (active). Also, the Potency result in experiment [2] is “inactive”.
For the molecule `CCC1=C2CC[C@H]3C(=O)N(c4ccccc4)C(=O)[C@H]3[C@H]2[C@@]2(Cc3ccccc3)C(=NCCOC)OC(=O)N2C1=O`, in experiment [1], the Potency is 7.94 µM (active). Further, the Potency entry in experiment [2] was “inactive”.
